Screens from PubChem.
HT1080-NT tox – kills 2HG-producing HT-1080-NT fibrosarcoma cells; AID 686970; 1.6% of 360,000 active; Potency, µM (series often up to 46.1 µM), most hits filed as cytotoxic; HT-1080-NT fibrosarcoma viability, CellTiter-Glo ATP luminescence, 48 h;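 note: NT is the 2HG producing partner of a matched IDH1 knockdown line; nearly all actives have a fitted effect of over 55% in size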
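Viability by CellTiter-Glo luminescence after 48 h compound exposure at 37C of HT-1080-NT cells (750/well, RPMI, 5% FBS). % activity scaled between DMSO wells and medium-only wells, then curve-fitted and categorized by curve class.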
TDP1 cell CPT – DT40-hTDP1 cell growth loss with CPT | chicken DT40 Tdp1-/-;hTDP1 cells + 20 nM CPT, ATP luminescence, 48 h | Potency, µM (doses to about 46.2 µM), hits mostly inhibitors | 12% of 420,000 active | AID 686979; note: nearly all actives have a fitted effect of over 55% in size
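Chicken DT40 Tdp1-/- cells stably complemented with human TDP1 were seeded at 400 cells/well in medium containing 20 nM camptothecin, exposed to pin-transferred compounds, and grown at 37 °C for at least 48 hr. Viability was read as ATP luminescence.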
12-LOX inh – blocks human arachidonate 12S-lipoxygenase; Potency, µM (series often up to 108 µM), actives largely listed as inhibitors; AID 1671190; 1.1% of 580,000 active; purified 12hLO, xylenol orange hydroperoxide absorbance
Target sequence (P18054 whole entry, looked up): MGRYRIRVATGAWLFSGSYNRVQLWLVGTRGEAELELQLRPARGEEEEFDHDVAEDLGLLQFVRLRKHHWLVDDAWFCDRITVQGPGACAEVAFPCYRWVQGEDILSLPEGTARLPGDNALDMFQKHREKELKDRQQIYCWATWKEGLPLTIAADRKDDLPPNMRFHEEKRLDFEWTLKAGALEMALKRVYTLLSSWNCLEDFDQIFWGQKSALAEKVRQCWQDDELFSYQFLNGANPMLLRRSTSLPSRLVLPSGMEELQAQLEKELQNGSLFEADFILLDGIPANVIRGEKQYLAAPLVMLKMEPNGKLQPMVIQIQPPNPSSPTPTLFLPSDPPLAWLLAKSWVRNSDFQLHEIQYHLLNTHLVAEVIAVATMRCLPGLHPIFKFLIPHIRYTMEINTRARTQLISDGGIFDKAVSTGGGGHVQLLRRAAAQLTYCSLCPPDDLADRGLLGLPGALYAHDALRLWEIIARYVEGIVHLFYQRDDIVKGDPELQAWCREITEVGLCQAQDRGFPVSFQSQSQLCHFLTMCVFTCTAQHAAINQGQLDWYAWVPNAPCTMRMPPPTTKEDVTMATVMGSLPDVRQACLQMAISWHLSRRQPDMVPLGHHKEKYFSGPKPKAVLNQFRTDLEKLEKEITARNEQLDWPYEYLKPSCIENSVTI
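Purified human 12hLO (150 nM final) in 25 mM Hepes, 0.01% Triton X-100, pH 7.0 was preincubated 15 min at room temperature with compound. Then 40 uM arachidonic acid was added, 30 min. Hydroperoxide was read by Fe-XO absorbance ratio 573/405 nm.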
IL1B secr inh – inhibitors of inflammasome signaling (IL-1 beta secretion); THP-1 LPS/ATP IL-1B secretion, AlphaLISA, 16 h; stronger effect = lower value; activity change, % at 57.5 µM; 4.7% of 360,000 active; AID 743279; in the data active = activity change below about -50%; inconclusive = mostly about -30% to -49%
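Secreted IL-1B measured by AlphaLISA bead assay after 16 h compound exposure of THP-1 cells; compounds (final up to 57.5 uM) added 1 h before LPS (250 ng/mL) and ATP (1.25 mM) stimulation; lower signal means less secretion.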
HT1080 IDH1KD tx – HT-1080 IDH1 knockdown cell toxicity (counter line). AID 686971. 2% of 360,000 active. HT-1080 IDH1 knockdown viability, ATP luminescence, 48 h. Potency, µM (doses to about 46.1 µM), most hits filed as cytotoxic
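After a 2 h attachment period, IDH1KD HT-1080 cells took pin-transferred compound for 48 h at 37 °C; ATP-based luminescence after 10 min room-temperature reagent incubation reported viability.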
DT40 TDP1 no CPT – qHTS for Inhibitors of human tyrosyl-DNA phosphodiesterase 1 (TDP1): qHTS in cells in absence of CPT; Potency, µM (doses to about 46.2 µM), most hits filed as inhibitors; DT40 Tdp1-/- hTDP1 cells, no CPT, ATP luminescence, 48 h; 15% of 420,000 active; note: nearly all actives have a fitted effect of over 55% in size
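Growth kinetics read by CellTiter-Glo luminescence after ≥48 hr at 37 °C. Cells: DT40 Tdp1-/- stably carrying human TDP1, 400 per well, compound exposure in the absence of CPT (DMSO vehicle).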
Numbers stand for hits; i = inactive; ? = inconclusive; nt = no result shown; ! = not confirmed by another sample; [ ] = remark or other dose. The full list was thinned out, with hits kept by preference. Unless noted, calls come from the whole dose curve; as a rule, active = well fitted curve in the direction sought with a large enough effect; inconclusive = small, poorly fitted or top-dose-only effect, or another doubt; inactive = no such curve, though single readings can be large; an effect the other way counts as inactive or inconclusive.

SMILES	HT1080-NT tox	TDP1 cell CPT	12-LOX inh	IL1B secr inh	HT1080 IDH1KD tx	DT40 TDP1 no CPT
Cc1ccc(-n2nc(C)c(C(=O)NCCCN3CCN(c4cccc(Cl)c4)CC3)c2-n2cccc2)cc1	nt	8.2µM	?	nt	nt	5.8µM
CCCCN(CCCNC(=O)c1ccc2nc(N3CCOCC3)sc2c1)Cc1ccccc1	i	?	i	i	i	16.4µM
COc1ccccc1N1CCN(C(=O)c2ccc3[nH]c4c(c3c2)CC(C)CC4)CC1 (configuration not stated)	?	16µM	i	-94	?	?
Cc1cc2nc(-c3ccc(OCc4ccccc4C)cc3)cc(C(F)(F)F)n2n1	nt	?	i	nt	nt	16µM
COc1ccc(C(=O)n2nnc3ccccc32)cc1OC	i	?	i	i	i	i
CC(C)Cn1c(N)c(C(=O)COC(=O)c2ccccc2F)c(=O)n(C)c1=O	i	?	i	i	i	?
COC(=O)C1=C(C)N=C2SC=C(CC(=O)NCc3ccccc3)N2C1c1cccc(OC)c1 (configuration not stated)	nt	nt	i	nt	nt	nt
CCOc1ccccc1Nc1cc(C)nc2nc(C)nn12	i	i	5.62µM	i	i	i
CNS(=O)(=O)c1cc(NS(=O)(=O)c2c(F)cc(F)cc2Br)ccc1C	nt	nt	i	nt	nt	nt
CSc1nnc(-c2sc3cc(C(F)(F)F)cnc3c2-c2cccnc2)n1C	i	?	i	i	i	16.4µM
CCN(CCN(C)C)C(=O)C1CCN(S(=O)(=O)c2c(C)noc2/C=C/c2ccccc2F)CC1	i	2.91µM	?	i	i	4.61µM
CCn1ncc(C2=NOC(C(=O)NCc3ccccc3)C2)c1C (configuration not stated)	2.82µM	1.16µM	i	i	1.78µM	1.64µM
Cc1onc(-c2c(F)cccc2Cl)c1C(=O)OCC(=O)NCc1ccccc1	i	?	i	i	i	?
CCc1nc(Nc2ccc(OC)c(OC)c2)c2nnn(Cc3ccccc3Cl)c2n1	i	i	i	-64.8	?	16.4µM
Cc1cc(C)n(-c2nc(Nc3ccccc3C(F)(F)F)nc(-n3nc(C)cc3C)n2)n1	9.2µM	16.4µM	?	-54.1	?	14.6µM
Cc1cc(C)cc(Cn2c3ccc(NC(=O)NCCc4cccs4)cc3c(=O)n2C)c1	i	16µM	?	i	?	?
O=[N+]([O-])c1cccc(S(=O)(=O)NC2CC3CCC2C3)c1 (configuration not stated)	i	i	i	i	i	i
CSc1nc2cc(Oc3cccc(Cl)c3Cl)c(Cl)cc2[nH]1	9.2µM	?	i	i	?	?
Cc1cc(C)c(OCC(=O)Nc2ccccn2)c([N+](=O)[O-])c1	i	i	i	i	i	i
O=C(CN1C2CCCC1CC(NC(=O)c1ccccc1)C2)Nc1ccccc1C(F)(F)F (configuration not stated)	i	?	i	i	i	16.4µM
C[C@@H]1CC=C[C@H]2[C@H]1C(=O)N(Cc1ccccc1)[C@H]2c1ccc(-c2ccc(F)cc2)cc1F	i	16µM	i	i	i	13µM
O=C1c2ccccc2C(c2nnnn2-c2ccc3c(c2)OCCO3)N1Cc1ccc2c(c1)OCO2 (configuration not stated)	i	18.4µM	i	i	i	16.4µM
CN(CC(=O)Nc1ccc(S(=O)(=O)N2CCCC2)cc1)CC(=O)Nc1ccc(F)c(F)c1F	i	i	i	i	i	?
c1ccc(Cn2nnc3c(N4CCc5ccccc54)ncnc32)cc1	i	i	i	i	i	i
CCOc1ccc(-c2cc(C(=O)N/N=C(\C)c3cccnc3)c3ccccc3n2)c(OCC)c1	i	14.6µM	i	i	?	?
SMILES	HT1080-NT tox	TDP1 cell CPT	12-LOX inh	IL1B secr inh	HT1080 IDH1KD tx	DT40 TDP1 no CPT
O=C(O)CCC(=O)N1CCN(c2ncccc2C(F)(F)F)CC1	i	i	i	i	i	i
O=C(Nc1c(C(=O)Nc2ccccc2F)oc2ccccc12)c1cc2ccccc2o1	nt	i	i	nt	nt	?
CSc1nc(Nc2ccc(C)cc2C)cc(-c2ccccc2)n1	nt	16.4µM	i	nt	nt	16.4µM
CC(C)NC(=O)Nc1ccc2c(c1)C(=O)N([C@H](C)CO)C[C@H](C)[C@@H](CN(C)Cc1ccc(C(F)(F)F)cc1)OCCCC[C@H](C)O2	i	20.6µM	i	?	i	?
O=C(CC1(O)C(=O)Nc2cc(Cl)cc(Cl)c21)c1ccncc1 (configuration not stated)	i	?	i	-100.2	?	?
O=C1CC2CCCC(C1)N2C(=O)C1CCCC1	nt	nt	i	nt	nt	nt
COCCNc1ncnc2ccc(-c3cccc(OC)c3)cc12	nt	?	?	nt	nt	23µM
COc1ccc2oc(-c3ccco3)cc(=O)c2c1	i	?	i	-62	i	?
Cc1cccc(NC(=O)c2sc3nc(C)nc(N4CCOCC4)c3c2C)c1	i	i	i	?	i	?
C/C=C/c1c(F)c(F)c(Oc2ccc(C(=O)O)cc2)c(F)c1F	16µM	i	i	i	i	i
O=C(Cc1cccs1)NNC(=S)NCc1ccc(Cl)cc1	i	i	?	i	i	i
Cc1ccc(N(C(=O)Cn2nnc(-c3ccc(F)cc3)n2)C(C(=O)NC(C)(C)C)c2ccncc2)cc1 (configuration not stated)	i	i	i	-69.1	i	i
N/C(=N\OC(=O)/C=C/c1ccccc1)c1ccncc1	i	i	i	-50	i	i
O=C1NC[C@H](CCCCN2C[C@H](Cc3ccc(O)cc3)N(CCC3CCCCC3)C(=O)C2=O)N(CCc2ccccc2)C1=O	i	i	i	i	i	i
COc1ccc(OC)c(NC(=O)COC(=O)c2ccc(Cl)c(S(=O)(=O)N3CCCC3)c2)c1	nt	nt	i	nt	nt	nt
Cc1ccccc1OCC(=O)NCc1ccccc1	i	i	i	i	i	i
O=C(Nc1cccc(Cl)c1N1CCCC1)c1cccc(-c2cc3ccccc3oc2=O)c1	i	18.4µM	i	i	i	?
O=C1C(=O)c2cccnc2-c2ncccc21	1µM	0.033µM	4µM	-108	0.58µM	0.0052µM
CC(C)NC(=O)CCCN1C(=O)COc2ccc(C(=O)COc3ccccc3Cl)cc21	nt	nt	i	nt	nt	nt
O=C(NCc1ccccc1F)c1cccc(NC(=O)N2CCSc3ncccc32)c1	nt	23µM	?	nt	nt	?
C#CC(=O)N(c1cccc(OC)c1)C(C(=O)NC1CCCC1)c1cccs1 (configuration not stated)	0.25µM	1µM	i	-102	40µM	2.3µM
O=C1CC(c2ccccc2)N(C(=O)C2CC2)CCCN(S(=O)(=O)c2cccs2)CCN1 (configuration not stated)	nt	nt	i	nt	nt	nt
CC(=O)Nc1sc(C)c(C)c1C#N	nt	nt	i	nt	nt	nt
COc1cc(OC)cc(C(=O)NCCc2csc(-c3cccc(C)c3)n2)c1	nt	15µM	i	nt	nt	16µM
